Source: PubChem BioAssay
“And” between values parts separate entries of the source, which are not always exact repeats. Identical values can stand only once. Results filed as inconclusive are left out. More than one record can exist for a structure, and the calls need not agree. The source made the active and inactive calls.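 Rule for the calls, unless noted: active = normalized viability below 100% at a tested concentration; inactive = the rest.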

Assays:
[1] = drug combination growth inhibition, ovarian cancer – cell-based, oncology-focused library, rucaparib conditional, profiling panel (AID 1508598); conditions: patient-derived ovarian cancer cells, CellTiter-Glo viability, 144 h, stronger effect = lower value
[2] = galactose survival enhancers in mitochondrial complex I cybrids – cell-based, galactose medium, ATP luminescence, primary screen (AID 1645843;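 active = z-score of at least 1.8 in each of two replicates, scored against plate mean and spread of sample wells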;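 note: positive z means more ATP and so rescue of galactose-driven cybrid death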); conditions: complex I mutant cybrid cells, 72 h, stronger effect = higher value
[3] = P. berghei load reduction in hepatocytes – cell-based, HepG2, luciferase luminescence, HepG2 viability, primary screen (AID 624349; in the data active = parasite load remaining mostly below about 12%, no sharp cut-off; inactive = mostly above about 10%;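 note: 100% = mean of DMSO negative control wells on the same plate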); conditions: P. berghei liver stage in HepG2, luciferase luminescence, concentration not given here; parasite load remaining: stronger effect = lower value; viability: measured here: HepG2 viability without parasites
[4] = Wnt pathway potentiators raising nuclear beta-catenin – imaging, WNT3A-conditioned medium, mouse C2C12, NPC library, primary screen (AID 1117326; in the data active = nuclear beta-catenin stimulation mostly above about 4.2%, no sharp cut-off; inactive = mostly below about 10%); conditions: stronger effect = higher value
[5] = stimulators of insulin release from INS-1E, primary screen, cell-based, 5 mM glucose, NPC library (AID 1117329;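 active = compound raises insulin release from rat beta cells at 5 mM glucose, no numeric limit stated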); conditions: rat INS-1E insulin secretion, at 10 µM, stronger effect = higher value
[6] = growth inhibition of GSK3B-pretreated HCT116 cells – cell-based, CellTiter-Glo, 0.2 to 20 µM (AID 1117336;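 active = compounds lowering colon cancer cell viability after pretreatment blocking the GSK3B kinase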); conditions: HCT116 viability after GSK3B inhibitor, at 20 µM, stronger effect = higher value
[7] = inhibition of endothelial tube formation, primary screen, imaging, VEGF stimulated, CD31 staining, tube area, NPC library (AID 1117340;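 active = compound that reduces growth-factor-driven endothelial tube area in a mixed cell culture, no cutoff stated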); conditions: VEGF-stimulated ADSC/ECFC co-culture, at 10 µM, stronger effect = higher value
[8] = GLP1 release stimulators, primary, NCI-H716, NPC library (AID 1117341;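 active = compound raises GLP1 secretion from the human gut endocrine cells, with no numeric limit stated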); conditions: NCI-H716 cells, at 10 µM, stronger effect = higher value
[9] = HCT116 colon cancer cell growth inhibition, primary screen, CellTiter-Glo luminescence, NPC library (AID 1117342;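 active = compounds that lower survival of HCT116 colon cancer cells in the luminescence readout, no numeric limit stated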); conditions: at 20 µM (top of the series)
[10] = reduced SW480 viability measured with CellTiter-Glo, NPC library, primary (AID 1117343;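 active = compounds that lower viability of the colon cancer cells in the luminescence readout, with no numeric limit stated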); conditions: CellTiter-Glo luminescence; at 20 µM (top of the series) unless noted
[11] = NPC library primary testing for decreased DLD-1 cell viability via CellTiter-Glo (AID 1117346;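 active = compounds that lower survival of DLD-1 colon cancer cells in the luminescence readout, no cutoff given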); conditions: DLD-1 viability, CellTiter-Glo luminescence; at 20 µM (top of the series)
[12] = viability loss in pontine glioma line – cell-based, SU-DIPG-XVII, MIPE5.0, CellTiter-Glo, qHTS, dose response (AID 1347060; cut-off not given, nearly all actives have AC50 up to about 26 µM;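 for AC50: cells exposed to compound for 48 hours before viability readout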); conditions: CellTiter-Glo ATP luminescence
[13] = viability loss in pontine glioma line – cell-based, SU-DIPG-XIII, MIPE4.0, CellTiter-Glo, qHTS, dose response (AID 1347061; cut-off not given, nearly all actives have AC50 up to about 37 µM;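 note: cells exposed to compound for 48 hours before readout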); conditions: CellTiter-Glo ATP luminescence
[14] = viability loss in pontine glioma line – cell-based, JHH-DIPG-1, MIPE4.0, CellTiter-Glo, qHTS, dose response (AID 1347062; cut-off not given, nearly all actives have AC50 up to about 27 µM;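 for AC50: cells exposed to compound for two days before readout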); conditions: JHH-DIPG-1 viability, CellTiter-Glo ATP luminescence
[15] = growth inhibition of DIPG cells – cell-based, MIPE5.0 library, qHTS (AID 1347068; cut-off not given, nearly all actives have IC50 up to about 30 µM;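 for IC50: cells exposed to compound for 48 hours before viability readout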); conditions: SU-DIPG-XXV viability
[16] = viability loss with induced miR-34 in A549 – imaging, A549 dox-inducible miR-34, nuclei and caspase counts, primary screen (AID 1347080;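 active = compounds whose cell count with miR-34 switched on is under 0.7 times the count with it off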); conditions: A549 miR-34 inducible, Hoechst nuclei count, 48 h
[17] = MELAS cybrid and Rieske KO viability enhancers – cell-based, MELAS cybrids, Rieske KO mouse fibroblasts, CellTiter-Glo, primary screen (AID 1508586;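 active = mean z-score across replicates of 1.96 or higher in either the MELAS or the Rieske mutant cell line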;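 note: z relative to plate mean and SD of compound and empty wells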); conditions: low glucose
[18] = molecular target: NAD(+) hydrolase SARM1 (Homo sapiens) (UniProt Q6SZW1); test: blocking NAD cleavage by SARM1 SAM-TIR – cell lysate, NAD-Glo luminescence (AID 1508614;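 active = compound whose remaining NAD level is above about 45 nM, limit read from the data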;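 note: higher remaining NAD means stronger inhibition of SARM1 NADase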); conditions: SAM-TIR HEK293T lysate NADase, at 1 µM, stronger effect = higher value
[19] = at 0.00488 µM, OCI-P5x cells, with rucaparib 20 µM, 100% = cells with rucaparib alone
[20] = at 0.00488 µM, OCI-P5x cells, without rucaparib
[21] = at 0.0195 µM, OCI-C5x cells, with rucaparib 10 µM, 100% = cells with rucaparib alone
[22] = at 0.0195 µM, OCI-C5x cells, without rucaparib
[23] = at 0.0195 µM, OCI-P5x cells, with rucaparib 20 µM, 100% = cells with rucaparib alone
[24] = at 0.0195 µM, OCI-P5x cells, without rucaparib
[25] = at 0.0781 µM, OCI-C5x cells, with rucaparib 10 µM, 100% = cells with rucaparib alone
[26] = at 0.0781 µM, OCI-C5x cells, without rucaparib
[27] = at 0.0781 µM, OCI-P5x cells, with rucaparib 20 µM, 100% = cells with rucaparib alone
[28] = at 0.0781 µM, OCI-P5x cells, without rucaparib
[29] = at 0.313 µM, OCI-C5x cells, with rucaparib 10 µM, 100% = cells with rucaparib alone
[30] = at 0.313 µM, OCI-C5x cells, without rucaparib
[31] = at 0.313 µM, OCI-P5x cells, with rucaparib 20 µM, 100% = cells with rucaparib alone
[32] = at 0.313 µM, OCI-P5x cells, without rucaparib
[33] = at 1.25 µM, OCI-C5x cells, with rucaparib 10 µM, 100% = cells with rucaparib alone
[34] = at 1.25 µM, OCI-C5x cells, without rucaparib
[35] = at 1.25 µM, OCI-P5x cells, with rucaparib 20 µM, 100% = cells with rucaparib alone
[36] = at 1.25 µM, OCI-P5x cells, without rucaparib
[37] = at 5 µM, OCI-C5x cells, with rucaparib 10 µM, 100% = cells with rucaparib alone
[38] = at 5 µM, OCI-C5x cells, without rucaparib
[39] = at 5 µM, OCI-P5x cells, with rucaparib 20 µM, 100% = cells with rucaparib alone
[40] = at 5 µM, OCI-P5x cells, without rucaparib
[41] = stronger effect = lower value, cell number ratio, induced over uninduced
[42] = measured here: relative caspase fold change +Dox/-Dox
[43] = measured here: total cells with miR-34 induction, stronger effect = lower value
[44] = measured here: total cells without miR-34 induction
[45] = MELAS cybrid survival, CellTiter-Glo 48 h, stronger effect = higher value
[46] = Rieske KO mouse fibroblast survival, CellTiter-Glo 72 h

NAD(+) hydrolase SARM1 (Homo sapiens), sequence (Q6SZW1 whole entry, looked up): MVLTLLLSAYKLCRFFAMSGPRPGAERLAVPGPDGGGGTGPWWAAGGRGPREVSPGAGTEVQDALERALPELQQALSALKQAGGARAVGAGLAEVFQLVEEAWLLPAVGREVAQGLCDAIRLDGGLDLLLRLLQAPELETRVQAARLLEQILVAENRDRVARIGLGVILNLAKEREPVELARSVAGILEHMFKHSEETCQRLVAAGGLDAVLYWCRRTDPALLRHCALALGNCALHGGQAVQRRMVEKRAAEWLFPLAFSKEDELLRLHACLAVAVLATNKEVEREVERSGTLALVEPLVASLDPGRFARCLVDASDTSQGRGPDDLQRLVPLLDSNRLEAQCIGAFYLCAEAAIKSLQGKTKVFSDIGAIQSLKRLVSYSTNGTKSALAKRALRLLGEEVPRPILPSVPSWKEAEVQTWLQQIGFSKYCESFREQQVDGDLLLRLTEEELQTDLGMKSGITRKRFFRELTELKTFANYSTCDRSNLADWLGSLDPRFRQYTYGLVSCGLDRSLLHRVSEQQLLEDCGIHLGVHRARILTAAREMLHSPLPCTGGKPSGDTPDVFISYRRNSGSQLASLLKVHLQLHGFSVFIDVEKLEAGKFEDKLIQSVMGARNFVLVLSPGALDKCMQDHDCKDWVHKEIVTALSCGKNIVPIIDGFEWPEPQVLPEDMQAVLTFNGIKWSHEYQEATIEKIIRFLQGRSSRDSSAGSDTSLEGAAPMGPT

CS(=O)(=O)CCNCc1ccc(-c2ccc3ncnc(Nc4ccc(OCc5cccc(F)c5)c(Cl)c4)c3c2)o1
96.4% (active) and 103% (inactive): viability [1, 23]
116% (inactive) and 91.4% (active): viability [1, 33]
101% (inactive) and 97.5% (active): viability [1, 35]
active: viability [1, 19] 95.5% and 98.8% | viability [1, 31] 96.8% and 98.2% | viability [1, 39] 95.6% and 97.1%
inactive: viability [1, 20] 105% and 108% | viability [1, 21] 109% and 107% | viability [1, 22] 128% and 109% | viability [1, 24] 105% and 111% | viability [1, 25] 113% and 110% | viability [1, 26] 126% and 113% | viability [1, 27] 103% and 104% | viability [1, 28] 111% | viability [1, 29] 119% and 112% | viability [1, 30] 134% and 112% | viability [1, 32] 115% and 118% | viability [1, 34] 126% | viability [1, 36] 108% and 114% | viability [1, 38] 134% and 128% | viability [1, 40] 106% and 118% | z-score [2] -0.555
100% (inactive) and 93.5% (active): viability [1, 37]

O=c1[nH]c(=O)n([C@H]2C[C@H](O)[C@@H](CO)O2)cc1I
8510 and 10100: cell count [16, 44]
inactive: parasite load remaining [3] 42.1% and 24.1% | nuclear beta-catenin stimulation ([4]; at 10 µM) -0.5% | insulin secretion stimulation [5] 0.4% | viability decrease [6] 10.1% | GLP1 secretion stimulation [8] -0.6% | inhibition of viability [9] 11.4% | viability decrease (inhibition) [10] 39.4% | viability decrease (inhibition) [11] 9.4% | outcome [12] | outcome [13] | outcome [14] | outcome [15] | fold change [16, 41] 0.955 and 0.894 | z-score [17, 45] 1.21 and 1.8 | remaining NAD [18] 10 nM | z-score [2] 0.45
1.48 and 1.08: fold change [16, 42]
53.4% and 72.5%: viability [3]
active: tube area decrease [7] 69.4%
0.3%: nuclear beta-catenin stimulation ([4]; stimulation, at 2 µM)
8120 and 9040: cell count [16, 43]
0.284 and 0.0835: z-score [17, 46]

CNC(=O)c1cc(Oc2ccc(NC(=O)Nc3ccc(Cl)c(C(F)(F)F)c3)cc2)ccn1
9.1%: nuclear beta-catenin stimulation ([4]; stimulation, at 2 µM)
0.813 and 0.844: z-score [17, 46]
1320 and 3300: cell count [16, 43]
active: viability decrease [6] 120% | tube area decrease [7] 111% | inhibition of viability [9] 124% | viability decrease (inhibition) [10] 166% | viability decrease (inhibition) [11] 102% | AC50 [12] 14.8 µM | AC50 [13] 18.7 µM | AC50 [14] 18.7 µM | IC50 [15] 10.5 µM | viability ([1]; at 0.000305 µM, OCI-P5x cells, without rucaparib) 97.6% | viability ([1]; at 0.00122 µM, OCI-P5x cells, without rucaparib) 99.4% | viability [1, 20] 99.4% | viability [1, 28] 99.6% | viability [1, 39] 31.8%
inactive: nuclear beta-catenin stimulation ([4]; at 10 µM) -1.4% | insulin secretion stimulation [5] 0.4% | GLP1 secretion stimulation [8] -3.6% | fold change [16, 41] 0.979 and 1.42 | z-score [17, 45] -0.549 and -0.383 | viability ([1]; at 0.000305 µM, OCI-C5x cells, with rucaparib 10 µM, 100% = cells with rucaparib alone) 115% | viability ([1]; at 0.000305 µM, OCI-C5x cells, without rucaparib) 112% | viability ([1]; at 0.000305 µM, OCI-P5x cells, with rucaparib 20 µM, 100% = cells with rucaparib alone) 124% | viability ([1]; at 0.00122 µM, OCI-C5x cells, with rucaparib 10 µM, 100% = cells with rucaparib alone) 119% | viability ([1]; at 0.00122 µM, OCI-C5x cells, without rucaparib) 111% | viability ([1]; at 0.00122 µM, OCI-P5x cells, with rucaparib 20 µM, 100% = cells with rucaparib alone) 129% | viability ([1]; at 0.00488 µM, OCI-C5x cells, with rucaparib 10 µM, 100% = cells with rucaparib alone) 119% | viability ([1]; at 0.00488 µM, OCI-C5x cells, without rucaparib) 114% | viability [1, 19] 136% | viability [1, 21] 111% | viability [1, 22] 112% | viability [1, 23] 133% | viability [1, 24] 101% | viability [1, 25] 108% | viability [1, 26] 106% | viability [1, 27] 144% | viability [1, 29] 111% | viability [1, 30] 116% | viability [1, 31] 144% | viability [1, 32] 105% | viability [1, 33] 116% | viability [1, 34] 120% | viability [1, 35] 155% | viability [1, 36] 114% | viability [1, 37] 123% | viability [1, 38] 126% | viability [1, 40] 116%
1350 and 2320: cell count [16, 44]
0.87 and 0.612: fold change [16, 42]
